The values below come from PubChem BioAssay (NCATS).

Structures are written as SMILES. Inconclusive results are not listed. Values without a mark were called inactive. Activity calls are given as the source filed them. Unless noted, calls come from the whole dose curve; as a rule, active = well fitted curve in the direction sought with a large enough effect; inconclusive = small, poorly fitted or top-dose-only effect, or another doubt; inactive = no such curve, though single readings can be large; an effect the other way counts as inactive or inconclusive.

Experiment [1] deals with ATP-dependent 6-phosphofructokinase (Trypanosoma brucei brucei) (UniProt O15648). Kind of experiment: qHTS Assay to Find Inhibitors of T. brucei phosphofructokinase: hit validation (AID 492961).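 Note: luminescence reports ADP formed as PFK phosphorylates fructose-6-phosphate with ATP; % is set by controls: 0 for no effect and ±100 for the full control effect.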 In short, it runs like this:
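Measures ADP output of PFK (1.25 nM) at 0.1 mM ATP, 0.5 mM F6P, pH 8.0 TEA buffer with 5 mM MgCl2. No-enzyme wells define full inhibition; uninhibited enzyme wells define zero.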
(In general: qHTS replaces the single test concentration by a dilution series.)

For experiment [2], the target named is Luciferin 4-monooxygenase (Photinus pyralis) (UniProt P08659). Put plainly: Biochemical firefly luciferase enzyme assay for NPC (AID 624030).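 Note: purified P. pyralis luciferase at 10 nM with luciferin and ATP substrate; 0% = DMSO and -100% = full luciferase inhibition by PTC124 control; nearly all actives have a fitted effect of over 70% in size.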 In short, it runs like this: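 Direct inhibition of firefly luciferase enzyme (10 nM final, 50 mM Tris Acetate) assessed by luminescence within 5 minutes. Percent activity scaled between DMSO and PTC124 positive control, with concentration-effect curves classified by fit quality and response.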

Experiment [3] is described as follows: S16 Schwann cell PMP22 intronic element beta-lactamase assay (AID 624044; calls by dose curve; note: nearly all actives have a fitted effect of over 15% in size; note: potency is the fitted concentration of half-maximal effect;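 for ratio activity, negative = inhibition: 0% = DMSO and -100% = potassium clavulanate positive control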). To be noted: S16 rat Schwann cells, PMP22 element beta-lactamase FRET, 24 h; ratio activity, negative = inhibition: at 38.3 µM (top of the series). Summed up: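 Rat S16 Schwann cells with beta-Lac driven by a PMP22 intronic element, compound-treated 24 h at 37 °C. LiveBLAzer FRET B/G read: 460 nm normalized to potassium clavulanate vs DMSO; 535 nm FRET as viability; concentration-effect curves classified.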

A short description of experiment [4]: qHTS profiling for inhibitors of Plasmodium falciparum proliferation (AID 504749).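 For activity, negative = inhibition: 0% = DMSO vehicle and full inhibition = artemisinin control.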 Note: nearly all actives have a fitted effect of over 60% in size. Note: potency is the fitted concentration of half-maximal effect. To be noted: P. falciparum in erythrocytes, SYBR Green DNA, 72 h, at 28.7 µM (top of the series). In short, it runs like this:
(§1)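 Infected RBCs, 0.3% parasitemia/2.5% Hct final; cpd 72 h, 37 C, 5% CO2; lysis buffer with saponin/triton/SYBR Green I, o/n RT dark; FI 485/535; norm. to artemisinin (0.29 uM) and DMSO.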

For a further experiment, the system named is CP185. The experiment is described as above. To be noted: P. falciparum in erythrocytes, SYBR Green DNA, 72 h; series mostly up to 28.7 µM. In short, it runs like this:
as §1

The subject of another experiment is CP192. The description is as above. To be noted: P. falciparum in erythrocytes, SYBR Green DNA, 72 h; series mostly up to 28.7 µM. In short, it runs like this:
as §1

In the next experiment the test system is CP238. The experiment is described as above. To be noted: P. falciparum in erythrocytes, SYBR Green DNA, 72 h; series mostly up to 28.7 µM. In short, it runs like this:
as §1

A further experiment relates to Dd2. The description is as above. To be noted: P. falciparum in erythrocytes, SYBR Green DNA, 72 h; series mostly up to 28.7 µM. In short, it runs like this: as §1
A further experiment relates to FAB9. Described as above. To be noted: P. falciparum in erythrocytes, SYBR Green DNA, 72 h; series mostly up to 28.7 µM. In short, it runs like this:
as §1

For another experiment, the system named is JCK. Described as above. To be noted: P. falciparum in erythrocytes, SYBR Green DNA, 72 h; series mostly up to 28.7 µM. Summed up: as §1
The subject of a further experiment is N140. Described as above. To be noted: P. falciparum in erythrocytes, SYBR Green DNA, 72 h; series mostly up to 28.7 µM. In short, it runs like this: as §1
In the next experiment the test system is PC49. Described as above. To be noted: P. falciparum in erythrocytes, SYBR Green DNA, 72 h; series mostly up to 28.7 µM. Summed up: as §1
A further experiment has as its system CP262. The description is as above. To be noted: P. falciparum in erythrocytes, SYBR Green DNA, 72 h; series mostly up to 28.7 µM. In short, it runs like this: as §1
Another experiment deals with CP286. The experiment is described as above. To be noted: P. falciparum in erythrocytes, SYBR Green DNA, 72 h; series mostly up to 28.7 µM. In short, it runs like this: as §1
For a further experiment, the system named is CP315. The description is as above. To be noted: P. falciparum in erythrocytes, SYBR Green DNA, 72 h; series mostly up to 28.7 µM. In short, it runs like this:
as §1

The subject of the next experiment is CP325. The experiment is described as above. To be noted: P. falciparum in erythrocytes, SYBR Green DNA, 72 h; series mostly up to 28.7 µM. Summed up: as §1
The next experiment relates to HB3. The description is as above. To be noted: P. falciparum in erythrocytes, SYBR Green DNA, 72 h; series mostly up to 28.7 µM. In short, it runs like this:
as §1

The test system of the next experiment is CP211. Described as above. To be noted: P. falciparum in erythrocytes, SYBR Green DNA, 72 h; series mostly up to 28.7 µM. Summed up: as §1
Another experiment deals with CP269. Described as above. To be noted: P. falciparum in erythrocytes, SYBR Green DNA, 72 h; series mostly up to 28.7 µM. In short, it runs like this:
as §1

The next experiment relates to CP305. Described as above. To be noted: P. falciparum in erythrocytes, SYBR Green DNA, 72 h; series mostly up to 28.7 µM. Summed up: as §1

Sequence of ATP-dependent 6-phosphofructokinase (Trypanosoma brucei brucei) (O15648 whole entry, looked up): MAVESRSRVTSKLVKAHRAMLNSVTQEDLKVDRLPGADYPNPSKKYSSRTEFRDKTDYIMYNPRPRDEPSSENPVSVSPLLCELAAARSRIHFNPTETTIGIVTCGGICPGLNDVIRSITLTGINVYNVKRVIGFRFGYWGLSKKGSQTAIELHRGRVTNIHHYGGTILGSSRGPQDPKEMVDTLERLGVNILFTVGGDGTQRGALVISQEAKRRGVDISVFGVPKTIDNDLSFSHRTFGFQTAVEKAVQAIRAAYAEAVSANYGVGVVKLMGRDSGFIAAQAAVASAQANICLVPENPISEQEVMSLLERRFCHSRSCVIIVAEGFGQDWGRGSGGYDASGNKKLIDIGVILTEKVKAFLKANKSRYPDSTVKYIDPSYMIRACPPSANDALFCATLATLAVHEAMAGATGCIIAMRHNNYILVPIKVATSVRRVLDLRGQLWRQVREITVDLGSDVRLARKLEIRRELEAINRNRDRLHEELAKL
Sequence of Luciferin 4-monooxygenase (Photinus pyralis) (P08659 whole entry, looked up): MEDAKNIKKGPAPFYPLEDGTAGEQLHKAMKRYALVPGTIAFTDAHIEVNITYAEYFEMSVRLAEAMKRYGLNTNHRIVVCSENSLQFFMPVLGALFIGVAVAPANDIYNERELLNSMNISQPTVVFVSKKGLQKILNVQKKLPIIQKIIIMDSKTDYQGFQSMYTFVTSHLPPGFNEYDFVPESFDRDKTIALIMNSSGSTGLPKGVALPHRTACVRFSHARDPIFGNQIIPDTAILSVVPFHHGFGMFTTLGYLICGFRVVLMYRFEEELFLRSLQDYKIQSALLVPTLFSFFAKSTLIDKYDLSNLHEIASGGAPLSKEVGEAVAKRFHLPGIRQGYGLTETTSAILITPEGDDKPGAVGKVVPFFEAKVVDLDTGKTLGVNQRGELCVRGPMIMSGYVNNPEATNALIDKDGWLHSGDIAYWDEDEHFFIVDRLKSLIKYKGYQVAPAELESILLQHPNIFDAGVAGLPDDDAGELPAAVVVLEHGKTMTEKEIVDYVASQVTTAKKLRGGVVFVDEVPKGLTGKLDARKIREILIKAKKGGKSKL

As for `C=C1CC2C3C=C(C)C4=CC(=O)CCC4(C)C3CCC2(C)[C@@]1(OC(C)=O)C(C)=O` (stereo partly drawn), the Potency entry (in [1]; in experiment [2]; in experiment [3]; with CP185; in the experiment on CP192; in the experiment with CP238) was “inactive” in each case. Also, the Potency result in the experiment with Dd2, in the experiment with FAB9, in the experiment on JCK, in the experiment with N140 and in the experiment on PC49 was “inactive” each time. For the same compound, the activity, negative = inhibition in [4] (parasite line B) is -26.9%.

As to `COc1ccc(C(=O)/C(Br)=C/C(=O)O)cc1`, the Potency result (in experiment [1]; in [2]; in experiment [3]; in the experiment with CP185; in the experiment with CP192; in the experiment on CP238) was “inactive” each time. Further, the Potency entry in the experiment with CP262, in the experiment with CP286, with CP315, in the experiment with CP325, in the experiment with Dd2 and in the experiment on FAB9 was “inactive” in each case. For the same compound, the Potency result in the experiment on HB3, in the experiment on JCK, in the experiment with N140 and in the experiment on PC49 was “inactive” throughout. In addition, the figures for the activity, negative = inhibition in [4] (parasite line A) and in experiment [4] (parasite line B) were -21.1% and -8.61%, respectively.

On to `CC1(C)O[C@@H]2C[C@H]3[C@@H]4CCC5=CC(=O)C=C[C@]5(C)[C@H]4C(O)C[C@]3(C)[C@]2(C(=O)CO)O1` (stereo partly drawn), for which the Potency entry (in experiment [1]; in [2]; in experiment [3]; with CP185; in the experiment on CP192; in the experiment with CP211) was “inactive” in each case. Also, the Potency result in the experiment with CP238, in the experiment on CP262, with CP269, with CP286, in the experiment on CP305 and in the experiment on CP325 was “inactive” in each case. The Potency entry in the experiment with FAB9, in the experiment with HB3 and with JCK was “inactive” in each case. In addition, the activity, negative = inhibition in experiment [4] (parasite line A) is -12.4%; in experiment [4] (parasite line B), -28%. Moreover, in the experiment on N140, the Potency was 11.2 µM (active).

As for `Nc1nc(Cl)nc2c1ncn2[C@@H]1O[C@H](CO)[C@H](O)C1F` (stereo partly drawn), the Potency result (in experiment [1]; in [2]; in the experiment on CP185; in the experiment with CP192; with CP211; with CP238) was “inactive” in each case. The Potency entry in the experiment on CP262, in the experiment on CP269, in the experiment with CP286, with CP305, with CP315 and with CP325 was “inactive” each time. Also, the Potency result in the experiment on Dd2, in the experiment with FAB9, in the experiment with HB3, with JCK, in the experiment on N140 and in the experiment with PC49 was “inactive” each time. Further, in experiment [3], the Potency is 8.91 µM (active). In addition, the activity, negative = inhibition in experiment [4] (parasite line A) is -2.17%.

For `C[C@H](CN1c2ccccc2Sc2cccnc21)N(C)C`, the Potency entry (in experiment [1]; in experiment [2]; in experiment [3]; with CP262; in the experiment on FAB9; with HB3) was “inactive” in each case. For the same compound, the Potency result in the experiment with PC49 is “inactive”. Besides, the figures for the activity, negative = inhibition in experiment [4] (parasite line A) and in [4] (parasite line B) were -16.9% and -1.99%, respectively. The Potency in the experiment on CP185 is 11.2 µM (active); in the experiment on CP238, 10 µM (active); with CP286, 4.47 µM (active); with Dd2 it was 4.47 µM (active); with N140, 11.2 µM (active).

In the case of `C/C=C1/NN(CCCN2CCN(c3cccc(Cl)c3)CC2)C(=O)N1CCOc1ccccc1`, the Potency entry (in experiment [1]; in experiment [2]; in experiment [3]; in the experiment on CP185; with CP192; in the experiment on CP211) was “inactive” in each case. Besides, the Potency entry in the experiment on CP238, in the experiment with CP262, in the experiment with CP269, with CP286, in the experiment on CP305 and in the experiment with CP315 was “inactive” throughout. The Potency entry in the experiment with CP325, with FAB9, in the experiment with HB3, in the experiment with JCK, with N140 and in the experiment on PC49 was “inactive” in each case. The activity, negative = inhibition was -8.67% in [4] (parasite line A) and 7.5% in experiment [4] (parasite line B).

In the case of `C[C@]12CCC(=O)C=C1[C@@H]1C[C@H]1[C@H]1[C@@H]3[C@@H]4C[C@H]4[C@@]4(CCC(=O)O4)[C@@]3(C)CC[C@@H]12`, the Potency entry (in [1]; in experiment [2]; in [3]; in the experiment on CP185; with CP192; in the experiment on CP211) was “inactive” in each case. The Potency result in the experiment on CP238, in the experiment on CP262, in the experiment with CP269, in the experiment on CP286, in the experiment on CP305 and with CP315 was “inactive” each time. The Potency result in the experiment with CP325, with Dd2, in the experiment with FAB9, in the experiment on HB3, with JCK and in the experiment with N140 was “inactive” each time. Besides, in the experiment with PC49, the Potency result is “inactive”. For the same compound, the activity, negative = inhibition in experiment [4] (parasite line A) was -2.83%; in experiment [4] (parasite line B) it was -11.7%.
